Among the test systems are HCT-15 colon; HT29 colon; SNB-19 CNS; U251 CNS; PC-3 prostate; SK-MEL-5 melanoma; UACC-62 melanoma; LOX IMVI melanoma; SK-MEL-28 melanoma; SK-MEL-2 melanoma; EKVX NSCLC; SN12C renal; UO-31 renal; TK-10 renal; ACHN renal; CAKI-1 renal; A498 renal; CCRF-CEM leukemia; MOLT-4 leukemia; SNB-75 CNS.
Assay in all cases: NCI-60 one-dose screen, 48 h (100 = growth as untreated, 0 = no growth, -100 = all killed)
Common to all, as to conditions: 10 µM unless noted

Values joined by “and” are separate entries in the source; they are usually repeats but may differ in a detail not shown here. Equal entries are not always repeated. The panel holds about 83,000 compounds, 20% with a hit somewhere; the sample as a whole holds those more often.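 48-hour exposure, single concentration, 96-well plates; percent growth endpoint where 0 means no net growth. Active: below 10.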 Active and inactive are the calls of the source.

Among the data in PubChem BioAssay (NCI) are growth values, retold here.

For `CC(C)Oc1ccc2cc(-c3nn(CC4CCNCC4)c4ncnc(N)c34)ccc2c1`, the growth in the assay with HCT-15 colon is 61.9% (inactive) and -7.35% (active); in the assay on HT29 colon, 37.9% (inactive) and -13.1% (active); in the assay with SNB-19 CNS it was 92.7% (inactive) and 24.8% (inactive); in the assay with U251 CNS, 77.7% (inactive) and -11.9% (active); in the assay on PC-3 prostate, 65.1% (inactive) and 16.6% (inactive); in the assay with SK-MEL-5 melanoma it was 59.8% (inactive) and -94.4% (active). Moreover, the growth in the assay on UACC-62 melanoma was -65.3% (active); in the assay with LOX IMVI melanoma, 69.8% (inactive) and -80.3% (active); with SK-MEL-28 melanoma, 79.1% (inactive) and -85.7% (active); with SK-MEL-2 melanoma it was 100% (inactive); in the assay with EKVX NSCLC, 97.4% (inactive) and 26.2% (inactive); in the assay with SN12C renal, 79.7% (inactive). The growth in the assay with UO-31 renal was 71.6% (inactive) and 36.9% (inactive); with TK-10 renal it was 82.2% (inactive) and 14.6% (inactive); in the assay with ACHN renal, 88.1% (inactive) and 14.1% (inactive); in the assay with CAKI-1 renal, 106% (inactive) and 31% (inactive); in the assay on A498 renal, 75% (inactive) and 16.7% (inactive); with CCRF-CEM leukemia it was 60.6% (inactive) and -23% (active). The growth in the assay on MOLT-4 leukemia was 29% (inactive) and -23.8% (active).
Turning to `OCCN1CCN(CCO)CC1`, the growth with HCT-15 colon was 102% (inactive) and 101% (inactive) and 107% (inactive); in the assay on HT29 colon it was 108% (inactive) and 101% (inactive) and 110% (inactive); in the assay on SNB-19 CNS it was 99.2% (inactive) and 113% (inactive); with U251 CNS it was 95.7% (inactive) and 98% (inactive) and 105% (inactive); with PC-3 prostate, 91.7% (inactive) and 99.9% (inactive) and 96.2% (inactive); in the assay with SK-MEL-5 melanoma it was 102% (inactive) and 92% (inactive) and 115% (inactive). In addition, the growth is 99.5% (inactive) and 92.6% (inactive) and 109% (inactive) in the assay with UACC-62 melanoma; 92.9% (inactive) and 93.2% (inactive) and 111% (inactive) with LOX IMVI melanoma; 33.7% (inactive) and 104% (inactive) and 106% (inactive) in the assay with SK-MEL-28 melanoma; 104% (inactive) and 97.3% (inactive) and 115% (inactive) in the assay with SK-MEL-2 melanoma; 107% (inactive) and 85.1% (inactive) and 114% (inactive) in the assay on EKVX NSCLC; 98.1% (inactive) and 89.2% (inactive) and 112% (inactive) with SN12C renal. In addition, the growth with UO-31 renal is 81.9% (inactive) and 89.7% (inactive) and 86.7% (inactive); with TK-10 renal, 93.6% (inactive) and 107% (inactive) and 108% (inactive); with ACHN renal, 99.1% (inactive) and 98% (inactive) and 104% (inactive); in the assay with CAKI-1 renal, 104% (inactive) and 81.4% (inactive) and 120% (inactive); with A498 renal, 110% (inactive) and 95.5% (inactive) and 101% (inactive); with CCRF-CEM leukemia, 99.5% (inactive) and 88.4% (inactive) and 98% (inactive).
For the molecule `C1CCCCNCCC1`, the growth in the assay with HCT-15 colon was 113% (inactive); in the assay on HT29 colon, 95.1% (inactive); in the assay on SNB-75 CNS it was 99.5% (inactive); in the assay on SNB-19 CNS it was 110% (inactive); in the assay on U251 CNS, 103% (inactive); in the assay on PC-3 prostate, 101% (inactive). The growth was 109% (inactive) with SK-MEL-5 melanoma; 103% (inactive) with UACC-62 melanoma; 109% (inactive) in the assay on SK-MEL-28 melanoma; 99.8% (inactive) in the assay with EKVX NSCLC; 108% (inactive) in the assay with SN12C renal; 92.5% (inactive) in the assay with UO-31 renal. The growth was 125% (inactive) in the assay on TK-10 renal; 117% (inactive) with ACHN renal; 90.2% (inactive) in the assay with CAKI-1 renal; 113% (inactive) in the assay on A498 renal; 104% (inactive) with CCRF-CEM leukemia; 110% (inactive) in the assay with MOLT-4 leukemia.
For `Nc1ccc2[nH]c(-c3ccccc3)cc(=O)c2c1`, the growth with HCT-15 colon is 73.7% (inactive); with HT29 colon it was 78.7% (inactive); in the assay on SNB-75 CNS it was 82.4% (inactive); with SNB-19 CNS it was 88.7% (inactive); with U251 CNS it was 72.9% (inactive); in the assay with PC-3 prostate, 74.1% (inactive). Further, the growth with SK-MEL-5 melanoma is 58.2% (inactive); in the assay on UACC-62 melanoma, 77.6% (inactive); with SK-MEL-28 melanoma, 86.5% (inactive); in the assay with EKVX NSCLC, 96.1% (inactive); in the assay with SN12C renal, 98.2% (inactive); in the assay on UO-31 renal, 89.9% (inactive). The growth in the assay on TK-10 renal was 123% (inactive); with ACHN renal, 102% (inactive); in the assay on CAKI-1 renal, 72.2% (inactive); in the assay on A498 renal, 84.2% (inactive); in the assay on CCRF-CEM leukemia it was 67.9% (inactive); with MOLT-4 leukemia, 63.8% (inactive).
As for `O=[N+]([O-])c1ccc(Oc2ccccc2)cc1`, the growth with HCT-15 colon is 123% (inactive) and 104% (inactive); in the assay with HT29 colon, 113% (inactive) and 103% (inactive); in the assay with SNB-19 CNS it was 97% (inactive) and 114% (inactive); with U251 CNS, 102% (inactive) and 105% (inactive); in the assay on PC-3 prostate, 81.9% (inactive) and 88.4% (inactive); with SK-MEL-5 melanoma, 109% (inactive) and 108% (inactive). Also, the growth was 107% (inactive) and 106% (inactive) with UACC-62 melanoma; 95.3% (inactive) and 99.3% (inactive) in the assay on LOX IMVI melanoma; 108% (inactive) with SK-MEL-28 melanoma; 112% (inactive) and 117% (inactive) in the assay with SK-MEL-2 melanoma; 100% (inactive) and 122% (inactive) in the assay with EKVX NSCLC; 120% (inactive) and 116% (inactive) in the assay with SN12C renal. The growth with UO-31 renal was 80.1% (inactive) and 87.6% (inactive); with TK-10 renal, 97.9% (inactive) and 103% (inactive); in the assay on ACHN renal it was 106% (inactive) and 105% (inactive); in the assay with CAKI-1 renal it was 93.4% (inactive) and 126% (inactive); in the assay with A498 renal, 106% (inactive) and 96.9% (inactive); with CCRF-CEM leukemia, -24% (active) and 92.5% (inactive). In addition, the growth with MOLT-4 leukemia was 96.5% (inactive) and 92.6% (inactive).
For the molecule `CC1=C(/C=C/C(C)=C/C=C/C(C)=C/C(=O)O)C(C)(C)CCC1`, the growth is 91.4% (inactive) and 81.1% (inactive) and 92% (inactive) with HCT-15 colon; 88.7% (inactive) and 89.2% (inactive) and 96% (inactive) in the assay on HT29 colon; 86.1% (inactive) and 97.4% (inactive) and 90.3% (inactive) in the assay on SNB-19 CNS; 83.2% (inactive) and 87.1% (inactive) and 90.4% (inactive) with U251 CNS; 88.3% (inactive) and 89.7% (inactive) and 101% (inactive) in the assay with PC-3 prostate; 83.5% (inactive) and 86.5% (inactive) and 99.3% (inactive) in the assay on SK-MEL-5 melanoma. Moreover, the growth in the assay with UACC-62 melanoma is 73.2% (inactive) and 80.4% (inactive) and 61.3% (inactive); in the assay with LOX IMVI melanoma, 91% (inactive) and 85.3% (inactive) and 89.9% (inactive); in the assay on SK-MEL-28 melanoma it was 109% (inactive) and 116% (inactive); in the assay on SK-MEL-2 melanoma, 87.5% (inactive) and 94.7% (inactive); with EKVX NSCLC, 84% (inactive) and 92.2% (inactive) and 87.7% (inactive); in the assay with SN12C renal it was 81% (inactive) and 85.3% (inactive) and 73.8% (inactive). Besides, the growth in the assay on UO-31 renal was 80.9% (inactive) and 64.5% (inactive) and 86.8% (inactive); in the assay with TK-10 renal, 101% (inactive) and 99.5% (inactive) and 109% (inactive); in the assay with ACHN renal it was 94.9% (inactive) and 98.9% (inactive) and 94.8% (inactive); with CAKI-1 renal, 81.3% (inactive) and 87% (inactive) and 82.9% (inactive); in the assay on A498 renal, 20.2% (inactive) and 109% (inactive) and 86.7% (inactive); in the assay on CCRF-CEM leukemia, 78.5% (inactive) and 92.8% (inactive) and 103% (inactive).
With `Cc1cc(-c2ccc(NS(=O)(=O)c3ccccc3)c(C)c2)ccc1NS(=O)(=O)c1ccccc1`, the growth is 84.8% (inactive) and 84.9% (inactive) in the assay on HCT-15 colon; 74.2% (inactive) and 99.7% (inactive) with HT29 colon; 72.6% (inactive) and 105% (inactive) with SNB-75 CNS; 91.4% (inactive) and 101% (inactive) in the assay with SNB-19 CNS; 94% (inactive) and 95.2% (inactive) in the assay on U251 CNS; 63.1% (inactive) and 78.7% (inactive) in the assay with PC-3 prostate. Also, the growth in the assay with SK-MEL-5 melanoma is 87.2% (inactive); in the assay on UACC-62 melanoma, 55.8% (inactive) and 63.5% (inactive); in the assay with SK-MEL-28 melanoma, 92.2% (inactive) and 109% (inactive); in the assay with EKVX NSCLC, 61.5% (inactive) and 73.6% (inactive); in the assay with SN12C renal it was 94.7% (inactive) and 98.4% (inactive); in the assay with UO-31 renal it was 66.7% (inactive) and 108% (inactive). Also, the growth in the assay with TK-10 renal was 83.4% (inactive) and 109% (inactive); in the assay on ACHN renal it was 81.2% (inactive) and 96.7% (inactive); with CAKI-1 renal, 61.3% (inactive) and 98.8% (inactive); in the assay on A498 renal it was 90.8% (inactive) and 89.8% (inactive); in the assay with CCRF-CEM leukemia, 80.5% (inactive) and 86.6% (inactive); in the assay on MOLT-4 leukemia, 41% (inactive) and 56.3% (inactive).
Regarding `Cc1ccc(-c2noc(C)n2)cc1`, the growth was 101% (inactive) with HCT-15 colon; 98.3% (inactive) in the assay on HT29 colon; 85.9% (inactive) with SNB-75 CNS; 105% (inactive) in the assay with SNB-19 CNS; 97.9% (inactive) with PC-3 prostate; 99.7% (inactive) in the assay with SK-MEL-5 melanoma. In addition, the growth in the assay with UACC-62 melanoma is 105% (inactive); with LOX IMVI melanoma, 99.7% (inactive); in the assay with SK-MEL-28 melanoma it was 110% (inactive); in the assay with SK-MEL-2 melanoma, 120% (inactive); in the assay on SN12C renal it was 102% (inactive); in the assay with UO-31 renal, 84% (inactive). For the same molecule, the growth in the assay with TK-10 renal is 107% (inactive); in the assay on ACHN renal it was 105% (inactive); with CAKI-1 renal, 94.5% (inactive); in the assay on A498 renal it was 80.8% (inactive); in the assay on CCRF-CEM leukemia, 103% (inactive); in the assay with MOLT-4 leukemia, 90.5% (inactive).
